The record followed here is PMC9911399, “Two distinct binding modes provide the RNA-binding protein RbFox with extraordinary sequence specificity”.

Positions count from the first letter of the chain named. In all, about 16,000 sequences were measured (“ka relative to ugcaugu”: median about 0.096, highest 2% from about 0.35 on). For the sample, the highest values were picked, then their nearest neighbours and some sequences at random.

Sequences and labels used below:
B1: UUUUCUG (DNA:RNA)
RNA: GGGAGACCGGAAUUCAGAUUGUCCUUUUCUGUUAAAUCCCGUCGUAGCCACCA
DNA 1: CAATCTGAATTCCGGTCTCCC
DNA 2: TGGTGGCTACGACGGGATT
B2: UCCUCCG (DNA:RNA)
RNA: B1 RNA with U26C, U27C, U30C
DNA 1: CAATCTGAATTCCGGTCTCCC
DNA 2: TGGTGGCTACGACGGGATT
B3: GCCCAGU (DNA:RNA)
RNA: GGGAGACCGGAAUUCAGAUUGUCCGCCCAGUUUAAAUCCCGUCGUAGCCACCA
DNA 1: CAATCTGAATTCCGGTCTCCC
DNA 2: TGGTGGCTACGACGGGATT
B4: GGGGGGG (DNA:RNA)
RNA: B3 RNA with C26G, C27G, C28G, A29G, U31G
DNA 1: CAATCTGAATTCCGGTCTCCC
DNA 2: TGGTGGCTACGACGGGATT
B5: GUCGGGG (DNA:RNA)
RNA: B3 RNA with C26U, C28G, A29G, U31G
DNA 1: CAATCTGAATTCCGGTCTCCC
DNA 2: TGGTGGCTACGACGGGATT
B6: CGGGUUG (DNA:RNA)
RNA: B1 RNA with U25C, U26G, U27G, U28G, C29U
DNA 1: CAATCTGAATTCCGGTCTCCC
DNA 2: TGGTGGCTACGACGGGATT
B7: CGGGUCG (DNA:RNA)
RNA: B1 RNA with U25C, U26G, U27G, U28G, C29U, U30C
DNA 1: CAATCTGAATTCCGGTCTCCC
DNA 2: TGGTGGCTACGACGGGATT
B8: GGGUUGA (DNA:RNA)
RNA: B3 RNA with C26G, C27G, C28U, A29U, U31A
DNA 1: CAATCTGAATTCCGGTCTCCC
DNA 2: TGGTGGCTACGACGGGATT
B9: CGGUUGA (DNA:RNA)
RNA: B3 RNA with G25C, C26G, C27G, C28U, A29U, U31A
DNA 1: CAATCTGAATTCCGGTCTCCC
DNA 2: TGGTGGCTACGACGGGATT
B10: GGGUCCG (DNA:RNA)
RNA: B1 RNA with U25G, U26G, U27G, U30C
DNA 1: CAATCTGAATTCCGGTCTCCC
DNA 2: TGGTGGCTACGACGGGATT
B11: GGGGUUG (DNA:RNA)
RNA: B1 RNA with U25G, U26G, U27G, U28G, C29U
DNA 1: CAATCTGAATTCCGGTCTCCC
DNA 2: TGGTGGCTACGACGGGATT
B12: GGGGUCG (DNA:RNA)
RNA: B3 RNA with C26G, C27G, C28G, A29U, G30C, U31G
DNA 1: CAATCTGAATTCCGGTCTCCC
DNA 2: TGGTGGCTACGACGGGATT
B13: CGGGGGG (DNA:RNA)
RNA: B3 RNA with G25C, C26G, C27G, C28G, A29G, U31G
DNA 1: CAATCTGAATTCCGGTCTCCC
DNA 2: TGGTGGCTACGACGGGATT
B14: CACCGGG (DNA:RNA)
RNA: B3 RNA with G25C, C26A, A29G, U31G
DNA 1: CAATCTGAATTCCGGTCTCCC
DNA 2: TGGTGGCTACGACGGGATT
B15: GGGUUAA (DNA:RNA)
RNA: B3 RNA with C26G, C27G, C28U, A29U, G30A, U31A
DNA 1: CAATCTGAATTCCGGTCTCCC
DNA 2: TGGTGGCTACGACGGGATT
B16: UAAGAGC (DNA:RNA)
RNA: B3 RNA with G25U, C26A, C27A, C28G, U31C
DNA 1: CAATCTGAATTCCGGTCTCCC
DNA 2: TGGTGGCTACGACGGGATT
B17: GACCGCG (DNA:RNA)
RNA: B3 RNA with C26A, A29G, G30C, U31G
DNA 1: CAATCTGAATTCCGGTCTCCC
DNA 2: TGGTGGCTACGACGGGATT
B18: GCACUUC (DNA:RNA)
RNA: B3 RNA with C27A, A29U, G30U, U31C
DNA 1: CAATCTGAATTCCGGTCTCCC
DNA 2: TGGTGGCTACGACGGGATT
B19: UGACGAC (DNA:RNA)
RNA: B3 RNA with G25U, C26G, C27A, A29G, G30A, U31C
DNA 1: CAATCTGAATTCCGGTCTCCC
DNA 2: TGGTGGCTACGACGGGATT
B20: GCCAGGU (DNA:RNA)
RNA: B3 RNA with C28A, A29G
DNA 1: CAATCTGAATTCCGGTCTCCC
DNA 2: TGGTGGCTACGACGGGATT
B21: UAUGCGU (DNA:RNA)
RNA: B1 RNA with U26A, U28G, U30G, G31U
DNA 1: CAATCTGAATTCCGGTCTCCC
DNA 2: TGGTGGCTACGACGGGATT
B22: GAAAGGG (DNA:RNA)
RNA: B3 RNA with C26A, C27A, C28A, A29G, U31G
DNA 1: CAATCTGAATTCCGGTCTCCC
DNA 2: TGGTGGCTACGACGGGATT
B23: GGCACGG (DNA:RNA)
RNA: B3 RNA with C26G, C28A, A29C, U31G
DNA 1: CAATCTGAATTCCGGTCTCCC
DNA 2: TGGTGGCTACGACGGGATT
B24: AUAACAC (DNA:RNA)
RNA: B1 RNA with U25A, U27A, U28A, U30A, G31C
DNA 1: CAATCTGAATTCCGGTCTCCC
DNA 2: TGGTGGCTACGACGGGATT
B25: UUAGACU (DNA:RNA)
RNA: B3 RNA with G25U, C26U, C27A, C28G, G30C
DNA 1: CAATCTGAATTCCGGTCTCCC
DNA 2: TGGTGGCTACGACGGGATT
B26: UCGAAAU (DNA:RNA)
RNA: B3 RNA with G25U, C27G, C28A, G30A
DNA 1: CAATCTGAATTCCGGTCTCCC
DNA 2: TGGTGGCTACGACGGGATT
B27: UCGUAUC (DNA:RNA)
RNA: B1 RNA with U26C, U27G, C29A, G31C
DNA 1: CAATCTGAATTCCGGTCTCCC
DNA 2: TGGTGGCTACGACGGGATT
B28: UCGAAUC (DNA:RNA)
RNA: B3 RNA with G25U, C27G, C28A, G30U, U31C
DNA 1: CAATCTGAATTCCGGTCTCCC
DNA 2: TGGTGGCTACGACGGGATT
B29: UCGAUUG (DNA:RNA)
RNA: B1 RNA with U26C, U27G, U28A, C29U
DNA 1: CAATCTGAATTCCGGTCTCCC
DNA 2: TGGTGGCTACGACGGGATT
B30: UCGAAUG (DNA:RNA)
RNA: B1 RNA with U26C, U27G, U28A, C29A
DNA 1: CAATCTGAATTCCGGTCTCCC
DNA 2: TGGTGGCTACGACGGGATT
B31: UCGAUUC (DNA:RNA)
RNA: B1 RNA with U26C, U27G, U28A, C29U, G31C
DNA 1: CAATCTGAATTCCGGTCTCCC
DNA 2: TGGTGGCTACGACGGGATT

In this experiment the target is T1, RBFOX1 RRM RbFoxmut (Fox-RRM*) (Homo sapiens, UniProt Q9NWB1 109-208, R118D;E147R;N151S;E152T).
T1 sequence: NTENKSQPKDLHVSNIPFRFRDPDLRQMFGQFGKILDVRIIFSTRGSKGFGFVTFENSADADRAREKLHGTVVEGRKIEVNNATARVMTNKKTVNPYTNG
The experiment in a line: EMSA; HiTS-Eq, 1 nM pool, 10 min; buffer printed only for the single-RNA assays: 10 mM Tris pH 7.5, 150 mM NaCl, 3.4 mM EDTA, 0.001% NP-40, 30 C. The conditions noted are these: tags: His6 N-terminal (pET28a); label: 5' 32P. In outline:
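Purified RbFox RRM, wild type or mutant, was incubated for 10 min in 50 µL with 1 nM of a 5′-radiolabelled RNA pool carrying 7 randomized nucleotides, whose flanks were annealed to DNA oligonucleotides, over a series of increasing protein concentrations. Unbound RNA was resolved on 8% native PAGE, cut out, reverse-transcribed, barcoded by PCR and sequenced on an Illumina HiSeq 2500. Relative association constants were derived from changes in read counts for each RNA species versus the control reaction and normalised to the cognate motif.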
A general note: Mobility shift assays separate free from complexed probe on a gel.
As for B1, the binding signal was 0.0689 KA relative to UGCAUGU.

Take B2: the binding signal was 0.0609 KA relative to UGCAUGU.

B3: the binding signal is 0.102 KA relative to UGCAUGU.

For the molecule B4, the binding signal is 0.0675 KA relative to UGCAUGU.

In the case of B5, the binding signal is 0.101 KA relative to UGCAUGU.

Consider B6, for which the binding signal was 0.66 KA relative to UGCAUGU.

In the case of B7, the binding signal is 0.259 KA relative to UGCAUGU.

For the molecule B8, the binding signal was 0.356 KA relative to UGCAUGU.

For the molecule B9, the binding signal is 0.139 KA relative to UGCAUGU.

With B10, the binding signal was 0.238 KA relative to UGCAUGU.

For the molecule B11, the binding signal is 0.609 KA relative to UGCAUGU.

Take B12: the binding signal is 0.357 KA relative to UGCAUGU.

Consider B13, for which the binding signal was 0.0805 KA relative to UGCAUGU.

B14: the binding signal is 0.0671 KA relative to UGCAUGU.

As to B15, the binding signal was 0.0954 KA relative to UGCAUGU.

In the case of B16, the binding signal is 0.0654 KA relative to UGCAUGU.

In the case of B17, the binding signal was 0.101 KA relative to UGCAUGU.

Turning to B18, the binding signal is 0.0473 KA relative to UGCAUGU.

Regarding B19, the binding signal is 0.069 KA relative to UGCAUGU.

For B20, the binding signal was 0.0955 KA relative to UGCAUGU.

B21: the binding signal was 0.108 KA relative to UGCAUGU.

Regarding B22, the binding signal was 0.0436 KA relative to UGCAUGU.

Turning to B23, the binding signal was 0.149 KA relative to UGCAUGU.

For the molecule B24, the binding signal was 0.0733 KA relative to UGCAUGU.

For the molecule B25, the binding signal was 0.0743 KA relative to UGCAUGU.

On to B26, for which the binding signal is 0.0789 KA relative to UGCAUGU.

Consider B27, for which the binding signal was 0.192 KA relative to UGCAUGU.

On to B28, for which the binding signal was 0.36 KA relative to UGCAUGU.

For the molecule B29, the binding signal is 0.239 KA relative to UGCAUGU.

Regarding B30, the binding signal is 1.31 KA relative to UGCAUGU.

Consider B31, for which the binding signal is 0.115 KA relative to UGCAUGU.
